aSyn UTR act: Activators via SNCA 5'UTR binding, MLPCN; activity score, % (tested at 7.5 µM), hits read low; alpha-synuclein 5'UTR reporter, activators screen; 300,000 tested, 7.1% active; in the data active = activity score below about -60%
Active calls of the source: *. Shown is part of a subset that was picked to be rich in hits.

SMILES | aSyn UTR act
O=Cc1cccc(OCc2cccc3ccccc23)c1 | -117*
COc1ccc(NC(=O)Nc2ccc3c(c2)OCO3)c(C)c1 | -81*
COc1ccc2oc(C(=O)NCC3CCCO3)c(C)c2c1 (stereo not given) | -126*
CCCc1nc(Nc2nc3ccccc3o2)nc(C)c1C(=O)OCC | -80*
Cc1noc(C)c1COC(=O)c1ccc(-c2nc3ccccc3s2)s1 | -206*
COc1ccc(NC(=O)Nc2ccc([N+](=O)[O-])cc2)cn1 | -102*
CCCCOc1ccc(CSC2=NCCN2)cc1[N+](=O)[O-] | -82*
COc1cc(-c2noc(C)c2C#Cc2ccsc2)cc(OC)c1OC | 69
CC1CCCCN1Cc1c(O)ccc2c(=O)c(-c3ccc(Cl)cc3)coc12 (stereo not given) | -68*
COc1ccccc1C1C=C(c2ccc(C)cc2)Nc2nnnn21 (stereo not given) | -128*
CCC(=O)Nc1cccc(NC(=O)c2ccc3c(c2)OCCO3)c1 | -105*
Cc1ccc(OCc2nc(-c3cccs3)no2)c([N+](=O)[O-])c1 | -64*
Cc1noc(C)c1-c1nnc(-c2ccc(OC(F)(F)F)cc2)o1 | -69*
O=C(NCc1csc(-c2ccccc2)n1)c1ccco1 | -85*
COc1ccc(-c2cc(C(=O)NC(C)C)no2)cc1 | -71*
COc1ccc(NC(=O)/C=C/c2ccccc2)c([N+](=O)[O-])c1 | -176*
Cc1ccc(C(=O)Nc2ccn(Cc3ccc(F)cc3)n2)o1 | -65*
Cc1ccc(NC(=O)CN2C(=O)N/C(=C/c3ccc(N4CCOCC4)cc3)C2=O)cc1 | -118*
COc1ccc(C(=O)N=c2sccn2C)cc1 | -114*
CCOC(=O)Cc1ccc2sc(-c3ccccc3)nc2c1 | -82*
COc1ccc(-c2nc(CS(=O)CC(=O)NCCC3=CCCCC3)c(C)o2)cc1 (stereo not given) | -86*
CCc1ccc(/C=N/N2CCN(c3ccccn3)CC2)cc1 | -108*
COc1cc(/C=C/c2noc(-c3ccccc3O)n2)cc(OC)c1OC | -146*
CCOC(=O)C1=C(C)NC2=C(C(=O)c3ccccc32)C1c1ccc([N+](=O)[O-])o1 (stereo not given) | -63*
Cc1nnsc1S(=O)(=O)Cc1ccccc1C(F)(F)F | -76*
SMILES | aSyn UTR act
Cc1ccc(C(=O)Nc2ccc3c(c2)nc2n3CCSC2)cc1 | -67*
Cc1ccc(NC(=O)CNC(=O)c2ccco2)cc1 | -120*
CC1CCCN(C(=O)CSc2cnc3ccccc3n2)C1 (stereo not given) | -154*
CC(C)C(=O)NC(c1cccc([N+](=O)[O-])c1)c1ccc2cccnc2c1O (stereo not given) | 91
CCOc1ccc(N=C2NC(=O)S/C2=C\c2ccc(N(C)C)cc2)cc1 | -129*
COc1ccccc1Nc1ccc(Nc2ccccc2OC)nn1 | -171*
C/C(=N/N=C/c1ccccc1O)c1ccccc1O | -240*
O=C(NCSc1ccccc1)c1ccccc1 | -94*
Cn1c(O)c(N=NC(=O)c2ccco2)c2ccccc21 | -80*
C/C(CC(=O)Nc1ccc(Cl)cc1C(F)(F)F)=N\NC(=O)c1ccccn1 | -127*
O=C1CCCc2nc3c(cc21)C(O)Oc1c-3ccc2ccccc12 (stereo not given) | -118*
CSc1nsc(SCC(=O)Nc2ccc(OC(C)=O)cc2)n1 | -124*
CC(=O)N1CC(=O)N=C1SCC(=O)Nc1nc(C)c(-c2ccccc2)s1 | -79*
C=CCOc1ccc(/C=C/C(C)=N\O)cc1 | -110*
Cc1cc(C(=O)N(C)C)sc1-c1ccccc1 | -132*
COc1ccc(C(=O)N=c2sc3ccccc3n2C)cc1 | -193*
Cc1ccc2nc(NC(=O)c3ccc4ncsc4c3)sc2c1 | -145*
C=C(C)CSc1nnc(-c2cccc(Cl)c2)n1N | -85*
Fc1ccc(-c2nnsc2Sc2ccccn2)cc1 | -84*
Nc1nc(-c2ccccc2)cn1/N=C/c1ccccc1 | -138*
O=C(Nc1ccc([N+](=O)[O-])cc1)Nc1ccc2c(c1)OCCO2 | -92*
O=C(Nc1nnc(Cc2ccccc2)s1)c1cccs1 | -128*
O=C(/C=C/c1ccc(F)cc1)NCCC1=CCCCC1 | -105*
CCOC(=O)CNC(=O)c1cc(-c2ccccn2)nc2c(C)c(Cl)ccc12 | -66*
CCOc1ccc(NC(=O)Nc2ccccc2SC)cc1 | -142*
SMILES | aSyn UTR act
COc1ccc(C(=S)N2CCOCC2)cc1OS(=O)(=O)c1ccccc1[N+](=O)[O-] | -70*
Nc1ccc(-c2nc3ccc([N+](=O)[O-])cc3[nH]2)cc1 | -84*
COc1ccc2nc3ccccc3nc2c1 | -123*
O=C(Cc1ccccc1)Nc1ccc(NC(=O)c2ccco2)nc1 | -149*
Cc1ccccc1NC(=O)c1cnn(-c2ccccc2)c1C | -164*
Cc1cc2nc(-c3ccc(SCC(=O)N4CCN(C(=O)c5ccco5)CC4)nc3)[nH]c2cc1C | -88*
Cn1ccsc1=NC(=O)c1ccc(Cl)c([N+](=O)[O-])c1 | -117*
CCOC(=O)c1cccc(N/C=C/C(=O)c2ccc(OC)c(OC)c2)c1 | -130*
CCc1ccc(C(=O)NC(=S)Nc2ccc3c(c2)OCCO3)cc1 | -128*
O=C(Nc1cc(-c2nc3ncccc3o2)ccc1Cl)c1ccc([N+](=O)[O-])o1 | -200*
CC(C)c1ccc(OCc2ccc(C(=O)N(C)C)o2)cc1 | -171*
O=C(N=C1N=C2C=CC(Br)=CN2Cc2ccccc21)c1ccc([N+](=O)[O-])cc1[N+](=O)[O-] | -106*
